Hits are enriched below; roughly 0.58% of the tested compounds scored in any of these assays.
PINK1 expr mod: modulators of PINK1 expression; PINK1 immunofluorescence, high-content cytometry, 24 h; Potency, µM (top dose mostly 76.6 µM), for inactives: top-dose activation (PINK1 increase), usual class: activators; hit rate 0.2% among 410,000; AID 624263; active means well fitted activation curve with a large enough effect; inconclusive means small, poorly fitted or top-dose-only effect; cell line not stated here; further: potency means the concentration at half of the fitted maximal effect; % of control where 0% means no effect; nearly all actives have a fitted effect of over 65% in size
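Fluorescence from anti-PINK1 antibody, together with nuclear and cell stains, was scanned on a laser-scanning cytometer. Before staining, stable-line cells were incubated 24 hours with compounds at 5 concentrations; primary antibody 12 h at 10 degrees C.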
B2AR arrestin: recruits beta-arrestin to the human beta2-adrenergic receptor; hit rate 0.02% among 330,000; Potency, µM (top dose mostly 46.1 µM), without a hit: at the top dose activation, usual class: activators; beta-arrestin recruitment to beta2AR, cell-based reporter; P07550;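 further: potency means the concentration at half of the fitted maximal effect; 0% = DMSO controls and full agonism = EC100 isoproterenol or metaproterenol; nearly all actives have a fitted effect of over 65% in size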
Target sequence (P07550 whole entry, looked up): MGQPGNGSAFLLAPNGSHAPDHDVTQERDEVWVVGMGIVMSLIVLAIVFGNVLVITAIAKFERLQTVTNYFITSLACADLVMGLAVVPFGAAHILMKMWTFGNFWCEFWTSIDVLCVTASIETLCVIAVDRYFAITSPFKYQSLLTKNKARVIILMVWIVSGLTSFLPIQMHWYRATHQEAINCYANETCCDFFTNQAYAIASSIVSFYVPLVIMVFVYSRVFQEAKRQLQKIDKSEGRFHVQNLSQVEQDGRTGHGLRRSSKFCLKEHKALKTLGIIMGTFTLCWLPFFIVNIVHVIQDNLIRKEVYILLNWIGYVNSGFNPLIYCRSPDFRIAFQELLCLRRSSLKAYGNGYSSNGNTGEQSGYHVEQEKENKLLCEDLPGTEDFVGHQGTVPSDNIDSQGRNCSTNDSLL
IL-2 act: activates IL-2 in a cell-based reporter assay. hit rate 0.065% among 360,000. AID 652025. activation, % (series mostly up to about 46 µM). IL-2 activation reporter assay, cell-based qHTS; stimulated with anti-CD3/CD4/CD28 beads; in transgenic mouse T cells; in the data active means activation above about 50%; inconclusive means mostly about 30% to 49%; further: 0% is about no effect
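EGFP and DsRed fluorescence is measured by plate cytometry in unstimulated transgenic mouse T cells exposed to compound for 60 minutes, then stimulated 18 hours at 37 degrees C with anti-CD3/anti-CD4 beads plus anti-CD28.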
Epigenetic derep: epigenetic control regulation, reporter derepression; murine LDR cells, GFP reporter derepression, 30 h; AID 1865; hit rate 0.2% among 280,000; Potency, µM (doses to about 53.9 µM), inactives show at the top dose GFP activation, hits mostly activators; further: potency means the concentration at half of the fitted maximal effect; % of control where 0% means no effect; nearly all actives have a fitted effect of over 60% in size
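Reporter derepression read as number of fluorescent GFP-positive objects, 20-120 um in size, counted by laser-scanning cytometer. Mouse LDR line with an epigenetically silenced CMV-GFP locus; compound incubation 30 h, 37 C.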
PKM2 act: activators of human pyruvate kinase M2; purified PKM2, Kinase-Glo ATP luminescence, activation; response scale: 0% is enzyme alone, no compound; hit rate 0.34% among 260,000; Potency, µM (doses to about 57.5 µM), without a hit: top-dose activation, actives largely listed as activators; AID 1631; P14618; further: potency means the concentration at half of the fitted maximal effect; on the % scale 0 is the no-effect control and ±100 the full control effect; nearly all actives have a fitted effect of over 55% in size
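ATP formation by purified human PK-M2, quantified via coupled luciferase luminescence after 1 h at room temperature with 0.1 mM ADP and 0.5 mM PEP final.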
Active calls of the source: *; [ ] = another dose, or the depositor's remark. Unless noted, the call rests on the fitted dose curve; in most records, active means well fitted curve in the direction sought with a large enough effect; inconclusive means small, poorly fitted or top-dose-only effect, or another doubt; inactive means no such curve, though single readings can be large; an effect the other way counts as inactive or inconclusive.

CC(=O)c1ccc(F)c(-c2cc(C)cc3c2OC(CNC(=O)c2cnc4ccccn4c2=O)C3)c1 (centres undefined) was read as PINK1 expr mod 1.2%.
CCOCCOC(=O)c1[nH]c2c(c1C)C(=O)CC(c1ccccc1)C2 (centres undefined) was read as PINK1 expr mod 1.1%, B2AR arrestin 0.3% and IL-2 act -4.2.
`COCCn1c(N)c(C(=O)c2cccc(S(=O)(=O)N3CCCCCC3)c2)c(=O)[nH]c1=O` gave PINK1 expr mod 14.4%, B2AR arrestin -0.1% and IL-2 act 0.1.
Screening Cc1cc(C(=O)CCl)c(C)n1Cc1ccco1 returned PINK1 expr mod inconclusive, B2AR arrestin -0.3%, IL-2 act 0.3, Epigenetic derep 12.6µM* and PKM2 act 4.4%.
Screening N#Cc1c(NC(=O)c2ccccc2)sc2c1CCCCC2 returned PINK1 expr mod 2.6%, B2AR arrestin -1.4%, IL-2 act -0.7, Epigenetic derep -1.2% and PKM2 act -4.4%.
Cc1cnc(C)c(-c2cccc3c2OC(CNC(=O)C2(c4ccc(Cl)cc4)CC2)C3)n1 (centres undefined) was read as PINK1 expr mod -0.4%.
For CCN(c1ccccc1)S(=O)(=O)c1nnc(NC(=O)C2CCCCC2)s1 the results were PINK1 expr mod 4.5% and Epigenetic derep 0.0%.
`CCOC(=O)c1c(-c2ccc(C)o2)csc1NC(=O)COC(=O)c1cccs1` gave PINK1 expr mod -0.5%, B2AR arrestin 0.1%, IL-2 act -0.8, Epigenetic derep inconclusive and PKM2 act 3.16µM*.
`COc1ccc(C(=O)NCC2Cc3cccc(-c4cncnc4)c3O2)c(OC)c1OC` (centres undefined) gave PINK1 expr mod -1.1%.
`Cc1cc(C(=O)NCCCn2ccnc2)cs1` gave PINK1 expr mod 10µM*, B2AR arrestin -0.3%, IL-2 act -1.5, Epigenetic derep -1.1% and PKM2 act 0.5%.
Screening C=CCOC(=O)C1=C(C)Nc2nnnn2C1c1cccc(OC)c1OC (centres undefined) returned PINK1 expr mod -1.7%, B2AR arrestin -1.2%, IL-2 act 0.9, Epigenetic derep 0.0% and PKM2 act 2.5%.
For O=C1C2C3C=CC(CO)(O3)C2C(=O)N1c1ccccc1-c1ccccc1 (centres undefined) the results were B2AR arrestin -3.6%, IL-2 act -1.8, Epigenetic derep -1.1% and PKM2 act 31.6µM*.
Screening Cc1cccc2cc3c(N)c(C(=O)Nc4ccc(N5CCOCC5)cc4)sc3nc12 returned B2AR arrestin -0.4%, IL-2 act 2.1, Epigenetic derep inconclusive and PKM2 act -0.6%.
For CC(=O)Nc1cc(S(=O)(=O)Nc2cccc(C)c2)c(C)cc1C the results were PINK1 expr mod 0.5%, B2AR arrestin -0.6%, IL-2 act 1.3, Epigenetic derep 2.0% and PKM2 act 2.0%.
`C=CCN1C(=O)/C(=C/c2ccc(OC(C)=O)c(OCC)c2[N+](=O)[O-])SC1=S` gave PINK1 expr mod 4.47µM*, B2AR arrestin -0.2%, IL-2 act -1.5, Epigenetic derep -3.1% and PKM2 act 6.7%.
`CCCC(=O)Nc1ccc(NC(=O)c2ccco2)c(OC)c1` gave PINK1 expr mod 3.55µM*, B2AR arrestin -0.1%, IL-2 act -2.8, Epigenetic derep -8.7% and PKM2 act -7.4%.
Screening Cc1occc1-c1nnc(SCC(=O)c2c[nH]c3ccccc23)n1C returned PINK1 expr mod -0.6%, B2AR arrestin 0.1%, IL-2 act -0.7, Epigenetic derep -2.8% and PKM2 act 25.1µM*.
Screening CCN1/C(=C/c2ccc3cc(C)cc(C)c3[n+]2CC)Sc2cc(C)ccc21 returned PINK1 expr mod 0.0%, B2AR arrestin 0.8%, IL-2 act 1.4, Epigenetic derep 15.8µM* and PKM2 act 4.8%.
`CN(C)c1ccc(/C=C/c2sc3ccccc3[n+]2Cc2ccccc2)cc1` gave PINK1 expr mod 39.8µM*.
Cc1c(F)cccc1NS(=O)(=O)c1ccc(OCCNS(C)(=O)=O)cc1 was read as PINK1 expr mod -1.5%, B2AR arrestin -0.2%, IL-2 act 1.0, Epigenetic derep -1.3% and PKM2 act 6.31µM*.
For COCCN1C(=O)/C(=C/c2ccc(N3CCCC3)cc2C)SC1=S the results were PINK1 expr mod 22.4µM*, B2AR arrestin 0.2%, IL-2 act 11.5, Epigenetic derep 2.82µM* and PKM2 act -3.4%.
Screening C/C=C\C=C/C(=O)Nc1cccc(C2=NOC3(C2)C[C@H](C(N)=O)N(C(=O)c2ccc(OC)cc2)C3)c1 (some centres undefined) returned PINK1 expr mod 0.4%, B2AR arrestin 0.0%, IL-2 act 2.9, Epigenetic derep 5.1% and PKM2 act 14.1µM*.
For CC(=C\c1ccccc1)/C=C1/SC(=S)N(CCC(=O)Nc2ccccn2)C1=O the results were B2AR arrestin 0.0%, Epigenetic derep -1.3% and PKM2 act 1.1%.
Screening N#Cc1c(Cl)nsc1NC(=O)c1ccccc1 returned PINK1 expr mod 12.6µM*, B2AR arrestin -0.1%, IL-2 act 0.1, Epigenetic derep -1.0% and PKM2 act 4.0%.
Screening O=C(NNC(=S)NC(=O)c1ccccc1[N+](=O)[O-])c1ccccc1[N+](=O)[O-] returned PINK1 expr mod 2.7%[38.3 µM], B2AR arrestin -0.3%, IL-2 act -1.1, Epigenetic derep 0.1% and PKM2 act 0.8%.
COc1ccccc1CCNc1ncnc2sc(C(=O)N3CCCN(C=O)CC3)c(C)c12 was read as PINK1 expr mod 1.2%.
`C/C=C/C=C\C(=O)Nc1cccc(C2=NOC3(C2)C[C@H](C(N)=O)N(C(=O)CC#N)C3)c1` (some centres undefined) gave PINK1 expr mod 3.8%, B2AR arrestin -0.5%, IL-2 act 2.2, Epigenetic derep -1.7% and PKM2 act 20µM*.
COCCN1CCN(C(=O)c2cnn(-c3nccc(-c4ccco4)n3)c2C(C)C)CC1 was read as PINK1 expr mod -0.9%.
Screening CCOCCCn1cc(C(=O)c2cc(Br)ccc2O)cc(C#N)c1=O returned PINK1 expr mod 3.6%, B2AR arrestin 0.0%, IL-2 act -2.4, Epigenetic derep 2.1% and PKM2 act 2.5%.
CC(C)CN1C(=O)/C(=C/c2c(N3CCc4ccccc4C3)nc3ccccn3c2=O)SC1=S was read as B2AR arrestin 0.0%, Epigenetic derep 4.47µM* and PKM2 act -1.5%.
Screening COc1cc(/C=C2/SC(=S)N(CC(=O)Nc3cccnc3)C2=O)cc(OC)c1OC returned PINK1 expr mod 3.9%, B2AR arrestin 0.0%, IL-2 act 123.5*, Epigenetic derep -1.1% and PKM2 act -0.5%.
Screening Oc1cccc(/C=N/N2CCN(c3ccccn3)CC2)c1 returned PINK1 expr mod 0.6%, B2AR arrestin 0.4%, IL-2 act -0.7, Epigenetic derep 0.0% and PKM2 act -7.8%.
